In article PMC11006913:
Positions count from the first letter of the chain named.

Key:
Assay in all cases: PBM; 200 nM protein, PBS
Details in all cases: dsDNA, one strand shown
[1] = target: HOXB6 (Homo sapiens, UniProt P17509 132-218, K202E)
[2] = target: HOXB6 (Homo sapiens, UniProt P17509 132-218)
[3] = target: T1, SIX6 (Homo sapiens, UniProt O95475 114-200, H141N)
T1 sequence: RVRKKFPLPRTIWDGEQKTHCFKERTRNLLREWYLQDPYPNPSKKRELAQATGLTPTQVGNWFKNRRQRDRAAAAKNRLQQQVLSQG

[4] = target: T2, SIX6 (Homo sapiens, UniProt O95475 114-200, L143I)
T2 sequence: T1 sequence with N28H, L30I

[5] = target: T3, SIX6 (Homo sapiens, UniProt O95475 114-200, T165A)
T3 sequence: T1 sequence with N28H, T52A

[6] = target: T4, SIX6 (Homo sapiens, UniProt O95475 114-200)
T4 sequence: T1 sequence with N28H

[7] = target: T5, VENTX (Homo sapiens, UniProt O95231 78-163)
T5 sequence: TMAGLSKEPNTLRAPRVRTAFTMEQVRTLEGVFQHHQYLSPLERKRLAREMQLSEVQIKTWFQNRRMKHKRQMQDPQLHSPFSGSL

[8] = target: HOXC9 (Homo sapiens, UniProt P31274 178-260, K195R)
Sequence of HOXC9 (Homo sapiens, UniProt P31274 178-260, K195R) (P31274 178-260 K195R): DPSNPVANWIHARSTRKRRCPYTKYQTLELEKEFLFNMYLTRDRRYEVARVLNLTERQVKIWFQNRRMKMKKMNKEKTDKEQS

[9] = target: HOXC9 (Homo sapiens, UniProt P31274 178-260)
Sequence of HOXC9 (Homo sapiens, UniProt P31274 178-260) (P31274 178-260): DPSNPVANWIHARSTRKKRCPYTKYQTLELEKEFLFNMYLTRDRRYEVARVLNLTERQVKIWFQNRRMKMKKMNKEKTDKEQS

[10] = target: HOXC9 (Homo sapiens, UniProt P31274 178-260, R193K)
Sequence of HOXC9 (Homo sapiens, UniProt P31274 178-260, R193K) (P31274 178-260 R193K): as the sequence (P31274 178-260) above, with R16K counted along it

[11] = target: HOXC9 (Homo sapiens, UniProt P31274 178-260, R222W)
Sequence of HOXC9 (Homo sapiens, UniProt P31274 178-260, R222W) (P31274 178-260 R222W): as the sequence (P31274 178-260) above, with R45W counted along it

[12] = target: VAX1 (Homo sapiens, UniProt Q5SQQ9 86-172)
Sequence of VAX1 (Homo sapiens, UniProt Q5SQQ9 86-172) (Q5SQQ9 86-172): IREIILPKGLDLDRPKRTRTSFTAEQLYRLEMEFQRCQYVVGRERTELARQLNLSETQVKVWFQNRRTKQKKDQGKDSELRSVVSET

[13] = target: VAX1 (Homo sapiens, UniProt Q5SQQ9 86-172, T142I)
Sequence of VAX1 (Homo sapiens, UniProt Q5SQQ9 86-172, T142I) (Q5SQQ9 86-172 T142I): as the sequence (Q5SQQ9 86-172) above, with T57I counted along it

[14] = target: VAX1 (Homo sapiens, UniProt Q5SQQ9 86-172, K157R)
Sequence of VAX1 (Homo sapiens, UniProt Q5SQQ9 86-172, K157R) (Q5SQQ9 86-172 K157R): as the sequence (Q5SQQ9 86-172) above, with K72R counted along it

[15] = target: HOXB9 (Homo sapiens, UniProt P17482 171-250, T197M)
Sequence of HOXB9 (Homo sapiens, UniProt P17482 171-250, T197M) (P17482 171-250 T197M): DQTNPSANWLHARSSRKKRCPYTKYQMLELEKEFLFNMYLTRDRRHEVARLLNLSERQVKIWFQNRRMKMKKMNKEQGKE

[16] = target: HOXB9 (Homo sapiens, UniProt P17482 171-250)
Sequence of HOXB9 (Homo sapiens, UniProt P17482 171-250) (P17482 171-250): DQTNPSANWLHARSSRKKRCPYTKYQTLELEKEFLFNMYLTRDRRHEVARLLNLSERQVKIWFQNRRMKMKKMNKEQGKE

[17] = target: HOXB9 (Homo sapiens, UniProt P17482 171-250, R186Q)
Sequence of HOXB9 (Homo sapiens, UniProt P17482 171-250, R186Q) (P17482 171-250 R186Q): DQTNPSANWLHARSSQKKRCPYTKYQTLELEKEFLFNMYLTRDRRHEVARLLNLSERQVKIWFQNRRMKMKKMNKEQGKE

[18] = target: HOXA4 (Homo sapiens, UniProt Q00056 201-287, W262R)
Sequence of HOXA4 (Homo sapiens, UniProt Q00056 201-287, W262R) (Q00056 201-287 W262R): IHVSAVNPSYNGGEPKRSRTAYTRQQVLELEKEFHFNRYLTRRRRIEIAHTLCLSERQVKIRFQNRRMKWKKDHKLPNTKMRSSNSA

[19] = target: HOXA4 (Homo sapiens, UniProt Q00056 201-287, R217L)
Sequence of HOXA4 (Homo sapiens, UniProt Q00056 201-287, R217L) (Q00056 201-287 R217L): as the sequence (Q00056 201-287 W262R) above, with R17L, R62W counted along it

[20] = target: HOXA4 (Homo sapiens, UniProt Q00056 201-287)
Sequence of HOXA4 (Homo sapiens, UniProt Q00056 201-287) (Q00056 201-287): as the sequence (Q00056 201-287 W262R) above, with R62W counted along it

Sequence of HOXB6 (Homo sapiens, UniProt P17509 132-218, K202E) (P17509 132-218 K202E): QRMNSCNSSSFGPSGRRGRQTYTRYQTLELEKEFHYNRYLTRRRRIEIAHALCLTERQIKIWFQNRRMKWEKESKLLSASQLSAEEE
Sequence of HOXB6 (Homo sapiens, UniProt P17509 132-218) (P17509 132-218): as the sequence (P17509 132-218 K202E) above, with E71K counted along it

Question: Which binding signal [1] does the source give for GCAATTAC here?
Answer: 9.75 upbm affinity estimate (log intensity, higher = more binding, comparable within an allelic series)

Question: What about the binding signal [2] of the same sequence?
Answer: 11.7 upbm affinity estimate (log intensity, higher = more binding, comparable within an allelic series)

Question: CGCGTAGC was tested. Which binding signal [3] did it give?
Answer: 9.02 upbm affinity estimate (log intensity, higher = more binding, comparable within an allelic series)

Question: What about the binding signal [4] of the same sequence?
Answer: 8.99 upbm affinity estimate (log intensity, higher = more binding, comparable within an allelic series)

Question: And the binding signal [5]?
Answer: 9.02 upbm affinity estimate (log intensity, higher = more binding, comparable within an allelic series)

Question: What about the binding signal [6] of the same sequence?
Answer: 9 upbm affinity estimate (log intensity, higher = more binding, comparable within an allelic series)

Question: For CCAGGACC, which binding signal [7] is on record?
Answer: 7.74 upbm affinity estimate (log intensity, higher = more binding, comparable within an allelic series)

Question: CCCGGCTC was tested. Which binding signal [8] did it give?
Answer: 9.4 upbm affinity estimate (log intensity, higher = more binding, comparable within an allelic series)

Question: And the binding signal [9]?
Answer: 9.46 upbm affinity estimate (log intensity, higher = more binding, comparable within an allelic series)

Question: What about the binding signal [10] of the same sequence?
Answer: 9.4 upbm affinity estimate (log intensity, higher = more binding, comparable within an allelic series)

Question: And the binding signal [11]?
Answer: 9.63 upbm affinity estimate (log intensity, higher = more binding, comparable within an allelic series)

Question: For CCCCCAGC, which binding signal [7] is on record?
Answer: 8.03 upbm affinity estimate (log intensity, higher = more binding, comparable within an allelic series)

Question: What about the binding signal [12] of the same sequence?
Answer: 7.08 upbm affinity estimate (log intensity, higher = more binding, comparable within an allelic series)

Question: What about the binding signal [13] of the same sequence?
Answer: 7.15 upbm affinity estimate (log intensity, higher = more binding, comparable within an allelic series)

Question: What about the binding signal [14] of the same sequence?
Answer: 6.96 upbm affinity estimate (log intensity, higher = more binding, comparable within an allelic series)

Question: Which binding signal [7] does the source give for GTCCTGCA here?
Answer: 8.28 upbm affinity estimate (log intensity, higher = more binding, comparable within an allelic series)

Question: ACAATTAT was tested. Which binding signal [15] did it give?
Answer: 9.96 upbm affinity estimate (log intensity, higher = more binding, comparable within an allelic series)

Question: And the binding signal [1]?
Answer: 9.99 upbm affinity estimate (log intensity, higher = more binding, comparable within an allelic series)

Question: With GCCAGACC as the sequence, how does the binding signal [8] read?
Answer: 9.5 upbm affinity estimate (log intensity, higher = more binding, comparable within an allelic series)

Question: And the binding signal [3]?
Answer: 9.01 upbm affinity estimate (log intensity, higher = more binding, comparable within an allelic series)

Question: And the binding signal [4]?
Answer: 8.96 upbm affinity estimate (log intensity, higher = more binding, comparable within an allelic series)

Question: And the binding signal [9]?
Answer: 9.48 upbm affinity estimate (log intensity, higher = more binding, comparable within an allelic series)

Question: And the binding signal [5]?
Answer: 9.03 upbm affinity estimate (log intensity, higher = more binding, comparable within an allelic series)

Question: And the binding signal [10]?
Answer: 9.46 upbm affinity estimate (log intensity, higher = more binding, comparable within an allelic series)

Question: And the binding signal [6]?
Answer: 9.02 upbm affinity estimate (log intensity, higher = more binding, comparable within an allelic series)

Question: And the binding signal [11]?
Answer: 9.66 upbm affinity estimate (log intensity, higher = more binding, comparable within an allelic series)

Question: Which binding signal [3] does the source give for CAGGCGCC here?
Answer: 8.85 upbm affinity estimate (log intensity, higher = more binding, comparable within an allelic series)

Question: And the binding signal [4]?
Answer: 8.87 upbm affinity estimate (log intensity, higher = more binding, comparable within an allelic series)

Question: What about the binding signal [5] of the same sequence?
Answer: 8.89 upbm affinity estimate (log intensity, higher = more binding, comparable within an allelic series)

Question: What about the binding signal [6] of the same sequence?
Answer: 8.81 upbm affinity estimate (log intensity, higher = more binding, comparable within an allelic series)

Question: How did the binding signal [8] turn out when CCGTAGGC was run?
Answer: 9.73 upbm affinity estimate (log intensity, higher = more binding, comparable within an allelic series)

Question: What about the binding signal [9] of the same sequence?
Answer: 9.68 upbm affinity estimate (log intensity, higher = more binding, comparable within an allelic series)

Question: And the binding signal [10]?
Answer: 9.78 upbm affinity estimate (log intensity, higher = more binding, comparable within an allelic series)

Question: And the binding signal [11]?
Answer: 9.77 upbm affinity estimate (log intensity, higher = more binding, comparable within an allelic series)

Question: For GCGAGCGC, which binding signal [15] is on record?
Answer: 8.46 upbm affinity estimate (log intensity, higher = more binding, comparable within an allelic series)

Question: And the binding signal [16]?
Answer: 8.32 upbm affinity estimate (log intensity, higher = more binding, comparable within an allelic series)

Question: What about the binding signal [17] of the same sequence?
Answer: 8.42 upbm affinity estimate (log intensity, higher = more binding, comparable within an allelic series)

Question: For AGGGTCCC, which binding signal [18] is on record?
Answer: 9.9 upbm affinity estimate (log intensity, higher = more binding, comparable within an allelic series)

Question: What about the binding signal [19] of the same sequence?
Answer: 9.79 upbm affinity estimate (log intensity, higher = more binding, comparable within an allelic series)

Question: What about the binding signal [20] of the same sequence?
Answer: 9.74 upbm affinity estimate (log intensity, higher = more binding, comparable within an allelic series)

Question: Which binding signal [3] does the source give for CGCACGCC here?
Answer: 8.95 upbm affinity estimate (log intensity, higher = more binding, comparable within an allelic series)

Question: And the binding signal [4]?
Answer: 8.97 upbm affinity estimate (log intensity, higher = more binding, comparable within an allelic series)

Question: What about the binding signal [5] of the same sequence?
Answer: 8.87 upbm affinity estimate (log intensity, higher = more binding, comparable within an allelic series)

Question: And the binding signal [6]?
Answer: 8.9 upbm affinity estimate (log intensity, higher = more binding, comparable within an allelic series)

Question: What does the source list for ATAATTGC?
Answer: binding signal [15]: 10.2 upbm affinity estimate (log intensity, higher = more binding, comparable within an allelic series); binding signal [8]: 12.6 upbm affinity estimate (log intensity, higher = more binding, comparable within an allelic series); binding signal [1]: 9.97 upbm affinity estimate (log intensity, higher = more binding, comparable within an allelic series); binding signal [16]: 11.7 upbm affinity estimate (log intensity, higher = more binding, comparable within an allelic series); binding signal [17]: 11.5 upbm affinity estimate (log intensity, higher = more binding, comparable within an allelic series); binding signal [2]: 12 upbm affinity estimate (log intensity, higher = more binding, comparable within an allelic series)
